From the supplement of paper PMC6555819

system: PPARg DBDmut IVT, anti-PPARg (DBD mutation: PPARg1 K132A/R137A, NR concentration 270 nM); test: PBM binding z-score (relative to random genomic background probes); higher = stronger binding; sequences stand for … in GC…GCGATTGACAGCGTAGAATGAAGG
How it was run: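 Binding buffer was PBS pH 7.4 with 2% milk, 0.02% Triton X-100, 1 mM DTT, 0.2 mg/mL BSA and 0.4 mg/ml salmon testes DNA. In it, ligand-free nuclear receptor dimers were incubated 1 h on custom Agilent 4×180K protein-binding microarrays carrying double-stranded probes. Antibodies against each partner (one per run) detected binding, and z-scores were calculated against random background probes after regression normalization of scanned fluorescence.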

| Sequence | PBM binding z-score |
| --- | --- |
| CTACCAAGGTGAACAAGGTCGTTGACTACTATTC | 0.324 |
| GCTAGCTGGTCAGTAAAAGGTCACACACCGGTCG | -0.213 |
| AGTCAAAGTTCACTAGGTAACGTCAGATTCAGCT | 0.959 |
| CTCGAAAGGTAGGTTGAGGTGAGTATACGGATAA | 0.253 |
| TCATATAGGTAAATGCGAGGTGAAAGTCCGATCT | 1.1 |
| TAGCCTAGGGCATTGGGCCAGTATAGTACGCATC | -0.898 |
| ATCTCTAGGTAAAGTTCAGTAAAAGATCGATAGA | 0.984 |
| CAGCCTAGGTCAGGGCTAGTATAGGAGGAACGTT | -0.952 |
| CAGACTAGGTCAGGGCCAGTATAGGAGGAACGTT | 0.382 |
| CCTCGGAGGACAGAAGGTCAGAGTTGTCCGCTTT | -1.42 |
| CTCGAAAGGTCGGTTGAGGTGAGTATCCGGATAA | -0.258 |
| ATCGAAAGGTCGAGGTGAGTATAGAGAAAGGGAA | 0.688 |
| AATACAGGGTCATCGTAGGCCAAAGTACGCACAG | 2.62 |
| CGTCCAAGCTCAATGCTAGGTCAGTGAAAGCATT | -1.34 |
| ATCTCTAGGTAAAGATAGTTCAGTGACTGCAAAT | 0.496 |
| TCTATTAGTTGAAGGGCAACCGGCGAGTCCGTTT | 0.729 |
| CTCGAAACGTCGGTTGAGGTGAGTATACGGATAA | 0.207 |
| ACTAGCAGGCCAAGGGACACTCAAGATTAGTCCG | -0.851 |
| TTACCAAGGTTAAGGTCGTTGATCCCTCTGTAGA | 0.342 |
| GCTGCTAGGTCAGGTTGGACAGCTAACGGGTACG | -0.812 |
| GCTATTCGTTGAAAGGGCAACCGAATGATTCTCG | 0.234 |
| CAAACTAGGTCAAAGGTCAATGTCGAGCCAACCA | 5.46 |
